Among the data in PubChem BioAssay (Tox21) are Potency and activity change, negative = inhibition values, retold here.

Molecules are shown by their SMILES. Where “and” joins values, the source holds several entries; their conditions need not be identical. Equal entries are not always repeated. Results filed as inconclusive are left out. A structure can be active in one record and inactive in another. Calls of active or inactive are those of the source. Unless noted, calls come from the whole dose curve; as a rule, active = well fitted curve in the direction sought with a large enough effect in the repeat runs; inconclusive = weak or mixed curves; inactive = no such curve, though single readings can be large; an effect the other way counts as inactive or inconclusive.

Assay [1] addresses Acetylcholinesterase (Homo sapiens) (UniProt P22303). Kind of assay: Acetylcholinesterase (AChE) small molecule antagonists: enzyme-based qHTS assay (AID 1347397; calls by dose curve; note: nearly all actives have a fitted effect of over 55% in size; note: potency is the fitted concentration of half-maximal effect). The conditions noted are these: Potency: AChE enzyme activity inhibition; outcome: AChE enzyme activity inhibition. In short, it runs like this:
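Colorimetric DTNB read-out of thiocholine released from acetylthiocholine by recombinant human AChE (50 mU/mL as dispensed). Compounds were preincubated 30 min at RT before substrate/DTNB addition, with a 10 min RT reaction.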

Assay [2] shares this target. Nature of the assay: Acetylcholinesterase (AChE) small molecule antagonists: fluorescence cell-based qHTS assay (AID 1347398; calls by dose curve; note: nearly all actives have a fitted effect of over 50% in size; note: potency is the fitted concentration of half-maximal effect). The conditions noted are these: Potency: AChE activity; outcome: AChE activity. The method, boiled down: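 SH-SY5Y, 2,000 cells/well, attached overnight; cmpd 30 min 37 C; acetylthiocholine/Thiolite Green cocktail 40 min RT; fluorescence Ex/Em 490/520 nm.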

Assay [3] shares this target. Kind of assay: Acetylcholinesterase (AChE) small molecule antagonists: enzyme-based qHTS assay with human liver microsomes (AID 1347399; calls by dose curve; note: nearly all actives have a fitted effect of over 60% in size). The note with it: Potency: qHTS inhibition; outcome: qHTS inhibition. The method, boiled down:
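Recombinant human AChE (50 mU/mL in the enzyme mix) and human liver microsomes (0.25 mg/mL final) were preincubated with compound and NADPH (0.25 mg/mL final) for 30 min at 37 C. Acetylthiocholine/DTNB was then added; thiocholine was read colorimetrically after 10 min at room temperature.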

Assay [4] concerns the target Cytochrome P450 2D6 (Homo sapiens) (UniProt P10635). Nature of the assay: Cytochrome P450 Family 2 Subfamily D Member 6 (CYP2D6) small molecule antagonists: luciferase reporter qHTS assay (AID 1671196). For activity change, negative = inhibition: series mostly up to about 120 µM. Note: nearly all actives have a fitted effect of over 50% in size. Note: potency is the fitted concentration of half-maximal effect. In short, it runs like this:
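Luminogenic proluciferin substrate, CYP2D6 enzyme; 10 min RT preincubation with compound, NADPH regeneration system added, 1 h RT. Stop/detection reagent, 20 min RT, luminescence read (RLU). Signal proportional to CYP activity.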

Assay [5] deals with Cytochrome P450 2C19 (Homo sapiens) (UniProt P33261). Kind of assay: Cytochrome P450 Family 2 Subfamily C Member 19 (CYP2C19) small molecule antagonists: luciferase reporter qHTS assay (AID 1671197). For activity change, negative = inhibition: series mostly up to about 120 µM. Note: nearly all actives have a fitted effect of over 65% in size. Note: potency is the fitted concentration of half-maximal effect. The method, boiled down:
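Light output is proportional to CYP2C19 activity: proluciferin substrate is converted to luciferin, then detected by a luciferin detection reagent that also stops the 1 h, 37C NADPH-driven reaction. Ketoconazole serves as positive control.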

Assay [6] addresses Cytochrome P450 2C9 (Homo sapiens) (UniProt P11712). Nature of the assay: Cytochrome P450 Family 2 Subfamily C Member 9 (CYP2C9) small molecule antagonists: luciferase reporter qHTS assay (AID 1671198). For activity change, negative = inhibition: series mostly up to about 120 µM. Note: nearly all actives have a fitted effect of over 50% in size. Note: potency is the fitted concentration of half-maximal effect. The method, boiled down: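 P450-Glo proluciferin substrate with CYP2C9 enzyme; 10 min RT preincubation, then NADPH regeneration 1 h at 37C; luciferin detection reagent 20 min RT, luminescence in relative luminescence units.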

Assay [7] has as its target Cytochrome P450 1A2 (Homo sapiens) (UniProt P05177). Nature of the assay: Cytochrome P450 Family 1 Subfamily A Member 2 (CYP1A2) small molecule antagonists: luciferase reporter qHTS assay (AID 1671199). For activity change, negative = inhibition: series mostly up to about 120 µM. Note: nearly all actives have a fitted effect of over 50% in size. Note: potency is the fitted concentration of half-maximal effect. In short, it runs like this: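 Luminescence readout (relative luminescence units) after luciferin detection reagent, 20 min RT. Preceded by 1 h room-temperature CYP1A2 reaction with NADPH regeneration solution following 10 min compound preincubation with enzyme and proluciferin substrate. Furafylline positive control.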

The target of assay [8] is Voltage-gated inwardly rectifying potassium channel KCNH2 (Homo sapiens) (UniProt Q12809). Nature of the assay: Human Ether-a-go-go-Related Gene (hERG) channel small molecule antagonists: fluorescence cell-based qHTS assay (AID 1671200).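 For activity change, negative = inhibition: hERG-expressing U2OS cells given a thallium stimulus after FluxOR II dye loading; series mostly up to about 77 µM.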 Note: nearly all actives have a fitted effect of over 50% in size. Note: potency is the fitted concentration of half-maximal effect. The method, boiled down:
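Quantitative HTS in hERG-U2OS cells: thallium entry through the channel reports activity, read as continuous 480/540 nm fluorescence over 2 min after stimulus addition.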

Assay [9] has as its target Cytochrome P450 3A4 (Homo sapiens) (UniProt P08684). Nature of the assay: Cytochrome P450 Family 3 Subfamily A Member 4 (CYP3A4) small molecule antagonists: luciferase reporter qHTS assay (AID 1671201). For activity change, negative = inhibition: series mostly up to about 120 µM. Note: nearly all actives have a fitted effect of over 50% in size. Note: potency is the fitted concentration of half-maximal effect. In short, it runs like this:
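Inhibition of CYP3A4 is measured as loss of light: the enzyme converts a proluciferin substrate to luciferin, detected luminescently. Reaction ran 1 h at room temperature with NADPH regeneration after a 10 min compound preincubation.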
% is set by controls: 0 for no effect and ±100 for the full control effect.

Sequence of Voltage-gated inwardly rectifying potassium channel KCNH2 (Homo sapiens) (Q12809 whole entry, looked up): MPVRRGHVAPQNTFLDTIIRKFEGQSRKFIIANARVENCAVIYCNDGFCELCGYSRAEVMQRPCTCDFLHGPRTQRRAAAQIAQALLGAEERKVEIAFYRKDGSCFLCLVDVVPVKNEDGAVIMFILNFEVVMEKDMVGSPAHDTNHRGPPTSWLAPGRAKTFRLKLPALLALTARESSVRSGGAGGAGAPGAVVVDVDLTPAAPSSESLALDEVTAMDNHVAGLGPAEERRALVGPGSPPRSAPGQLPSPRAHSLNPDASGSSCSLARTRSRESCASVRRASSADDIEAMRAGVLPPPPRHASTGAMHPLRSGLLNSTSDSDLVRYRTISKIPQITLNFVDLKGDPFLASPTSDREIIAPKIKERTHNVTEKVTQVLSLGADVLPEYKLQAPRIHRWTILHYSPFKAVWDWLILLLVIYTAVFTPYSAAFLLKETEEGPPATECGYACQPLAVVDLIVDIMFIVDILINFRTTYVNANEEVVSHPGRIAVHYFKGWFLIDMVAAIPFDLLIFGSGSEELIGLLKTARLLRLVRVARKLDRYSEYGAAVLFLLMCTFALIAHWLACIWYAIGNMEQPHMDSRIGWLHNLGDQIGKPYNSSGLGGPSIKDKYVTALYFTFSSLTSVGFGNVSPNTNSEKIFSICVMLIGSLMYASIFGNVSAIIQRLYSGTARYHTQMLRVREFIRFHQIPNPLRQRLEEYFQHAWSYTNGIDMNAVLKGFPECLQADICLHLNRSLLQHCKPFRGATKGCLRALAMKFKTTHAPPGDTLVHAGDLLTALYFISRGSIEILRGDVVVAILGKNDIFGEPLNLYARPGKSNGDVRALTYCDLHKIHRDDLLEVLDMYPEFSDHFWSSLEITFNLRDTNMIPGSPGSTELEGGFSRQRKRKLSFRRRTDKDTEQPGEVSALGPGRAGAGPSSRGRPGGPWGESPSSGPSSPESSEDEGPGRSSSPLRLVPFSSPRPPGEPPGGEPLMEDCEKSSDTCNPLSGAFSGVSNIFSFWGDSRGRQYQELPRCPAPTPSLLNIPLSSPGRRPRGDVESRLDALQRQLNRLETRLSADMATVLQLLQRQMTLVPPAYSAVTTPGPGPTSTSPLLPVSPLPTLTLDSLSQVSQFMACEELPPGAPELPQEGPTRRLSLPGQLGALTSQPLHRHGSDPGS
Sequence of Cytochrome P450 1A2 (Homo sapiens) (P05177 whole entry, looked up): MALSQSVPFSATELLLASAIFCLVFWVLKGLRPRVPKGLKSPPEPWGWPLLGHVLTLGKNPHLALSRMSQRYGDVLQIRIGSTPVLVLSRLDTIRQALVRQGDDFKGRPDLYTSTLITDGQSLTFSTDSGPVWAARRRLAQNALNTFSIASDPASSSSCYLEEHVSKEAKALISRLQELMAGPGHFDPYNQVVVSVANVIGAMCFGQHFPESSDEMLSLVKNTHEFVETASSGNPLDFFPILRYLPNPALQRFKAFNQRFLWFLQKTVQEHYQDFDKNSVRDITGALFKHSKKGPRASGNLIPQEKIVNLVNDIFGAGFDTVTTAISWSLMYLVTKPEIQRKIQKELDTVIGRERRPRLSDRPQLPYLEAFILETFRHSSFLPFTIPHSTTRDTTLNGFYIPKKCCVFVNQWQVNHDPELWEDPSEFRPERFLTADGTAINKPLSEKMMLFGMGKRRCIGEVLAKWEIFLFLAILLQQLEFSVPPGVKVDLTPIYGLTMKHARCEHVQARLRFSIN
Sequence of Cytochrome P450 2C19 (Homo sapiens) (P33261 whole entry, looked up): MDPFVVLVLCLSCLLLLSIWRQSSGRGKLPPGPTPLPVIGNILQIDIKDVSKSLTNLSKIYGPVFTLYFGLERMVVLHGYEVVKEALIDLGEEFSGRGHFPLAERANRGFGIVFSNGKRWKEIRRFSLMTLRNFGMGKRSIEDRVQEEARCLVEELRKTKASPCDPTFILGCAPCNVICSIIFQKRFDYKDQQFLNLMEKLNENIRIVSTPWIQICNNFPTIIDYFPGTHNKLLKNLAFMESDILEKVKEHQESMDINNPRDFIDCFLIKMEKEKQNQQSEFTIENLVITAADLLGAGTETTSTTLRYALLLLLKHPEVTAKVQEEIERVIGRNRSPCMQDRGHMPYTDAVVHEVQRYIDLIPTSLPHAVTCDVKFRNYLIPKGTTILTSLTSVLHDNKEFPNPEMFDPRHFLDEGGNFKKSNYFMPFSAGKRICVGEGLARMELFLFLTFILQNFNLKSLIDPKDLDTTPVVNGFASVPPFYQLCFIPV
Sequence of Cytochrome P450 2C9 (Homo sapiens) (P11712 whole entry, looked up): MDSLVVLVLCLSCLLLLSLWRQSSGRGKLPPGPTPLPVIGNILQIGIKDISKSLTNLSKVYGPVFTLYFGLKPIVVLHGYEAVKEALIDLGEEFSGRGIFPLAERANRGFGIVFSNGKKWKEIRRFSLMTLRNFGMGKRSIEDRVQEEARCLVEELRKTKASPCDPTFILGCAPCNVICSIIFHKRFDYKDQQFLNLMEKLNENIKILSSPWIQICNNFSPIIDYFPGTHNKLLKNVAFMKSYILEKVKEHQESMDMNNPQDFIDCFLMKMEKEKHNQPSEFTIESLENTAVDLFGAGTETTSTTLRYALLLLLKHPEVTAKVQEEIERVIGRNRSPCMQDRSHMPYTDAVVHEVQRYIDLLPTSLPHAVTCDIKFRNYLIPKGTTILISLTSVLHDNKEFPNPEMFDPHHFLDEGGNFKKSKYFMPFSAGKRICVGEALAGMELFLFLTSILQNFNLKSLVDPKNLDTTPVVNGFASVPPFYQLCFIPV
Sequence of Cytochrome P450 3A4 (Homo sapiens) (P08684 whole entry, looked up): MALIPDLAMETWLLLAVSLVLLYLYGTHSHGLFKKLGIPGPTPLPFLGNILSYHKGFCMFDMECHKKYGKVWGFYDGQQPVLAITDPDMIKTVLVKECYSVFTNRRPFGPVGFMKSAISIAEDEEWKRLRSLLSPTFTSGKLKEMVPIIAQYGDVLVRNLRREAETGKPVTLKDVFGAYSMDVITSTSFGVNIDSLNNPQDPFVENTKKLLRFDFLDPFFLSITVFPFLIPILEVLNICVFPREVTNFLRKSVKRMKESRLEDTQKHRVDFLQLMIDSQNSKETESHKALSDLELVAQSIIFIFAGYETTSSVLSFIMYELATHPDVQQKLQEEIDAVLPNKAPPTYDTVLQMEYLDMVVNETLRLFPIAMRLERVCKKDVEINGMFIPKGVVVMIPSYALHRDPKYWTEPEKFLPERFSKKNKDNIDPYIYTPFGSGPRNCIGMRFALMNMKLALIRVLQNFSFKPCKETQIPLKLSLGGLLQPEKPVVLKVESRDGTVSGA
Sequence of Cytochrome P450 2D6 (Homo sapiens) (P10635 whole entry, looked up): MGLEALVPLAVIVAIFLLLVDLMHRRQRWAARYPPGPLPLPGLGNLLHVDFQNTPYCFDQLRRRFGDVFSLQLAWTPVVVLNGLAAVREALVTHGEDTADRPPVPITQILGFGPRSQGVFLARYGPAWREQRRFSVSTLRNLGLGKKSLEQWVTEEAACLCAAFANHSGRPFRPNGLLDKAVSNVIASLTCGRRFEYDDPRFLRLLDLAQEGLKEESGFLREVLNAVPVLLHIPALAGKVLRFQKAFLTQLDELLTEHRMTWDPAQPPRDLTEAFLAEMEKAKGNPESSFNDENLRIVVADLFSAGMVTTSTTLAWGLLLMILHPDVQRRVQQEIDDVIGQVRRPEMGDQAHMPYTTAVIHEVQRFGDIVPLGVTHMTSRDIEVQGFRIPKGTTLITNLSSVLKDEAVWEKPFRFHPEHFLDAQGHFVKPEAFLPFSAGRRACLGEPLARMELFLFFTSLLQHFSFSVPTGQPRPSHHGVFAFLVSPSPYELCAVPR
Sequence of Acetylcholinesterase (Homo sapiens) (P22303 whole entry, looked up): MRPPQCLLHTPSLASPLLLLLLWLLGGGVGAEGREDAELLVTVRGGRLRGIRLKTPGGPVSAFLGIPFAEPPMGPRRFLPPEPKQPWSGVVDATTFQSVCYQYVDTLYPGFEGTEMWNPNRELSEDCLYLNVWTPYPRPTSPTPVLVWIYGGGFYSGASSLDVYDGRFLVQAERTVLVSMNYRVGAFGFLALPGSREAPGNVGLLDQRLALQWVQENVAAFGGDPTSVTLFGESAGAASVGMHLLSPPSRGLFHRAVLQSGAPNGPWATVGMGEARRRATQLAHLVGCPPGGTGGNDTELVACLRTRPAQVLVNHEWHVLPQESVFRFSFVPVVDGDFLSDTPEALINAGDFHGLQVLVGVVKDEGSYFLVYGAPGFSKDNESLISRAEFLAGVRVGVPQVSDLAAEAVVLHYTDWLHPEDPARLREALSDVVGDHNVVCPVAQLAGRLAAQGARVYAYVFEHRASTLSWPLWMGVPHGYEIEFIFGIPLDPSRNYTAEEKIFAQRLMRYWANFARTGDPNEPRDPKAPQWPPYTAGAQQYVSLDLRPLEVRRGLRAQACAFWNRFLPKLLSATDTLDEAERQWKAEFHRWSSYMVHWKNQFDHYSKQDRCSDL

With `CCCCCCCCCCCC[N+](C)(C)CCOc1ccccc1`, the Potency in assay [1] was 63.3 µM (active); in [2] it was 35.6 µM (active); in assay [4] it was 3.56 µM (active) and 4.36 µM (active); in assay [5] it was 56.4 µM (active); in assay [6], 63.3 µM (active); in [7] it was 79.7 µM (active) and inactive. For the same compound, the Potency in assay [8] was 776 nM (active) and 1.34 µM (active). The Potency result in [3] and in assay [9] was “inactive” throughout.
`C=CC(=O)NC(C)(C)CC(C)=O`: the Potency result in assay [1], in [2], in assay [3], in [5], in assay [6] and in assay [7] was “inactive” throughout. The Potency entry in assay [8] and in assay [9] was “inactive” in each case. In addition, the Potency in assay [4] is 35.6 µM (active).
With `CCc1cnc(C2=NC(C)(C(C)C)C(=O)N2)c(C(=O)O)c1` (stereo unspecified), the Potency result in [1], in assay [2], in assay [3], in assay [4], in assay [5] and in [6] was “inactive” in each case. The Potency entry in [7], in [8] and in assay [9] was “inactive” in each case.
With `Cc1cccc(C)c1NC1=NCCCS1`, the Potency result in [1], in assay [2], in assay [3], in assay [5], in [6] and in assay [7] was “inactive” each time. In [8], the Potency result was “inactive”. Besides, in [4], the Potency was 11 µM (active).
For the compound `COC1=CC(=O)O[C@@H](/C=C/c2ccc3c(c2)OCO3)C1`, the Potency result in assay [1], in assay [2], in assay [3] and in [8] was “inactive” each time. Moreover, the Potency is 34.1 µM (active) in assay [4]; 8.56 µM (active) in assay [5]; 2.71 µM (active) in assay [6]; 3.41 µM (active) in assay [7]; 4.81 µM (active) in assay [9].
With `Cc1ccccc1`, the Potency result in assay [1], in assay [2], in [3], in assay [4], in assay [5] and in [6] was “inactive” in each case. In addition, the Potency entry in [7], in assay [8] and in assay [9] was “inactive” in each case.
For the compound `CCOC(C(=O)OCCN(C)C)(c1ccccc1)c1ccccc1`, the Potency result in [1], in assay [2], in assay [3], in assay [7] and in assay [8] was “inactive” in each case. Besides, the Potency in [4] was 2.75 µM (active); in assay [5], 8.71 µM (active); in assay [6] it was 11 µM (active).
Consider `CC(C)(C)CC(C)(C)c1ccc(O)cc1`, for which the Potency entry in assay [1], in [3], in [5] and in assay [9] was “inactive” throughout. Besides, the Potency in assay [2] is 31.7 µM (active) and inactive; in assay [4], 39.9 µM (active) and inactive; in assay [6], 22.4 µM (active) and 15.5 µM (active); in assay [7], 37.3 µM (active); in assay [8] it was 40 µM (active).
On to `CCOP(=S)(OCC)SCSc1cc(Cl)ccc1Cl`, for which the Potency entry in assay [1], in [2], in assay [3], in assay [4], in assay [5] and in assay [6] was “inactive” each time. Further, the Potency result in [7], in assay [8] and in assay [9] was “inactive” throughout.
Consider `Nc1c(Br)cc(Br)c2c1C(=O)c1ccccc1C2=O`, for which the activity change, negative = inhibition was 0.0969% [at 23.6 µM] (inactive) in assay [1]; 2.58% [at 23.8 µM] (inactive) in [2]; 0.243% [at 23.6 µM] (inactive) in assay [3]; 0.314% [at 23.6 µM] (inactive) in assay [4]; -3.63% [at 23.6 µM] (inactive) in assay [5]; -2.78% [at 23.6 µM] (inactive) in assay [6]. Also, the activity change, negative = inhibition in [8] is -6.02% [at 15.8 µM] (inactive); in [9] it was 1.74% [at 23.6 µM] (inactive). In assay [7], the Potency is 0.168 µM (active).
For the compound `C[Si](Cn1cncn1)(c1ccc(F)cc1)c1ccc(F)cc1`, the Potency entry in [1], in assay [2] and in assay [3] was “inactive” each time. The Potency in assay [4] was 26 µM (active) and 31.7 µM (active); in [5], 58.3 nM (active) and 39.9 nM (active); in assay [6], 1.84 µM (active) and 2 µM (active); in assay [7] it was 32.8 µM (active) and 20 µM (active); in [8] it was 45.1 µM (active); in assay [9], 104 nM (active) and 126 nM (active).
For `CN1CC[C@]23c4c5ccc(O)c4O[C@H]2[C@@H](O)CC[C@H]3[C@H]1C5`, the Potency result in [1], in assay [2], in assay [3], in assay [5], in [6] and in [7] was “inactive” throughout. Besides, the Potency result in assay [8] and in assay [9] was “inactive” in each case. Besides, in [4], the Potency is 44 µM (active).
Take `CCCCCBr`: the Potency entry in assay [1], in [2], in assay [3], in assay [4], in [5] and in [6] was “inactive” each time. In addition, the Potency result in assay [7], in assay [8] and in [9] was “inactive” in each case.
Take `C=CCN1C[C@H](C)N([C@H](c2ccc(C(=O)N(CC)CC)cc2)c2cccc(OC)c2)C[C@H]1C`: the Potency entry in assay [1], in [2], in [3], in assay [5], in assay [6] and in assay [7] was “inactive” each time. In addition, the Potency in assay [4] was 3.09 µM (active); in assay [8], 3.01 µM (active).
Consider `CC(CC(C(N)=O)(c1ccccc1)c1ccccc1)N(C)C` (stereo unspecified), for which the Potency entry in assay [1], in assay [2], in assay [3], in assay [5], in assay [6] and in [7] was “inactive” in each case. Moreover, the Potency entry in [8] and in [9] was “inactive” in each case. In addition, the Potency in assay [4] was 6.17 µM (active).
With `O=CC=O`, the Potency result in [1], in assay [2], in assay [3], in [4], in [5] and in assay [6] was “inactive” throughout. For the same compound, the Potency result in assay [7], in [8] and in assay [9] was “inactive” in each case.
As to `CCOP(=O)(SC(C)CC)N1CCSC1=O` (stereo unspecified), the Potency entry in assay [1], in assay [2], in [3], in assay [4] and in assay [8] was “inactive” each time. Besides, the figures for the Potency in assay [5], in assay [6] and in [7] were 79.6 µM (active), 63.3 µM (active) and 35.6 µM (active), respectively.
`CN(C)C(=O)Nc1cccc(OC(=O)NC(C)(C)C)c1`: the Potency result in [1], in assay [2], in assay [3], in assay [4], in assay [5] and in [6] was “inactive” each time. For the same compound, the Potency result in [8] and in assay [9] was “inactive” in each case. For the same compound, the Potency in assay [7] was 39.9 µM (active).
On to `C=CCc1ccc(OC(=O)Cc2ccccc2)c(OC)c1`, for which the Potency entry in assay [1], in assay [2], in [3] and in assay [8] was “inactive” each time. Also, the Potency in [4] was 35.6 µM (active); in assay [5], 22.4 µM (active); in [6], 12.6 µM (active); in [7], 35.6 µM (active); in assay [9] it was 11.2 µM (active).
`OCCCl`: the Potency entry in assay [1], in assay [2], in [3], in [4], in [5] and in [6] was “inactive” each time. Besides, the Potency entry in assay [7], in [8] and in assay [9] was “inactive” throughout.
